In PubChem BioAssay (NCI) one finds growth inhibition data, which are given here for 8 compounds.

A short description of this experiment: NCI Yeast Anticancer Drug Screen. Data for the rad14 strain (AID 159).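 Further: 0% = growth of vehicle-treated control cultures.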 The conditions noted are these: S. cerevisiae rad14 strain growth inhibition, active compounds read high. The method, then: Growth inhibition of yeast strains with defined genetic alterations is measured as a screen for potential anti-cancer activity. Selected strains with alterations in DNA damage repair or cell cycle control were exposed to compounds and growth inhibition was measured relative to vehicle treated controls. The strain used in this assay is rad14

This is part of a sample that, as a whole, favours compounds with a hit. Of some 79,000 tested, about 15% had one in any assay. Values without a mark were called inactive. Calls of active or inactive are those of the source. No stated cut-off is given here; in the data, active means growth inhibition above about 70%; inactive means the rest.

As to `C[n+]1c(-c2ccc(NC(=O)c3ccc(C(=O)Nc4ccc(-c5cn6ccccc6[n+]5C)cc4)cc3)cc2)cn2ccccc21`, the growth inhibition is, setting by setting: (at 1.2 µM) -2%; (at 3.7 µM) -2%; (at 11.0 µM) 13%; (at 33.0 µM) 84% (active); (at 100.0 µM) 96% (active).

Consider `OC(c1ccc(Br)cc1)(c1cccs1)C1CC1` (stereo not given), for which the growth inhibition is 5% (at 1.2 µM); 13% (at 3.7 µM); 27% (at 11.0 µM); 97% (active) (at 33.0 µM); 97% (active) (at 100.0 µM).

For `O=C1c2ccc(O)cc2C(=O)c2c(O)ccc(O)c21`, the growth inhibition runs as follows: (at 1.2 µM) 10%; (at 3.7 µM) 27%; (at 11.0 µM) 93% (active); (at 33.0 µM) 95% (active); (at 100.0 µM) 91% (active).

For `CCOC(=O)C1=C(C)NC(C)=C(C(=O)OCC)C1c1ccc(Cl)cc1`, the growth inhibition is -14% (at 1.2 µM); -6% (at 3.7 µM); 85% (active) (at 11.0 µM); 82% (active) (at 33.0 µM); 93% (active) (at 100.0 µM).

As for `Cc1ccc(C(C)C)c(C(=C2C=CC(=[N+](C)C)C=C2)c2c(C(C)C)ccc(C)c2O)c1O`, the growth inhibition was 1% (at 1.2 µM); 19% (at 3.7 µM); 98% (active) (at 11.0 µM); 94% (active) (at 33.0 µM); 85% (active) (at 100.0 µM).

On to `Nc1ccc2cc(Br)c3ccccc3c2c1`, for which the growth inhibition was -1% (at 1.2 µM); 0% (at 3.7 µM); 4% (at 11.0 µM); 8% (at 33.0 µM); 21% (at 100.0 µM).

As for `O=C(Cc1ccccc1F)NC1=C(Cl)C(=O)c2ccccc2C1=O`, the growth inhibition reads like this: (at 1.2 µM) -26%; (at 3.7 µM) -12%; (at 11.0 µM) -8%; (at 33.0 µM) 19%; (at 100.0 µM) 38%.

As for `N=C(N)c1ccc(N=Nc2c(O)ccc3c2[nH]c2ccccc23)cc1`, the growth inhibition was -1% (at 1.2 µM); 3% (at 3.7 µM); 90% (active) (at 11.0 µM); 96% (active) (at 33.0 µM); 97% (active) (at 100.0 µM).
